High-throughput results from PubChem.
SKKanGAS inh – S. pyogenes SKKanGAS growth inhibitors in kanamycin, primary screen, streptokinase expression inhibitor project, SKKanGAS strain, BacTiter-Glo luminescence. inhibition, % at 7.5 µM. AID 1662, 2009. actives 1.3% (n = 300,000). 6 h;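 active = mean replicate score, as percent of positive control median, at least 50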;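 also: strain carries kanamycin resistance gene driven by streptokinase promoter and grows in 40 µg/ml kanamycin; loss of luminescence reflects streptokinase promoter inhibition or plain growth inhibition; 0% = median of DMSO wells and 100% = positive control at its reference dose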
NR3A LBD binder – binders of NR3A ligand-binding domain, primary screen, biophysical, differential scanning fluorimetry, uHTS; Tm shift relative to glycine control, % at 25 µM; Glutamate receptor ionotropic, NMDA 3A (GRIN3A) ligand-binding domain; actives 2.5% (n = 340,000); NR3A LBD differential scanning fluorimetry, Tm shift; 0% = protein alone, 100% = glycine-bound protein;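 active = melting temperature shift of at least 10% of the positive control shift, at one fixed dose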
Mdm2-MdmX inh – inhibitors of human Mdm2-MdmX association, primary screen, cell-based, luminescence, split luciferase, SaOS-2, uHTS; inhibition, % at 8 µM; Protein Mdm4 (Homo sapiens) + E3 ubiquitin-protein ligase Mdm2 (Homo sapiens), …; actives 3% (n = 330,000); SaOS-2 split-luciferase Mdm2/MdmX complementation;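 active = inhibition of at least 50% at 8 µM in the primary screen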
Target sequence (O15151 whole entry, looked up): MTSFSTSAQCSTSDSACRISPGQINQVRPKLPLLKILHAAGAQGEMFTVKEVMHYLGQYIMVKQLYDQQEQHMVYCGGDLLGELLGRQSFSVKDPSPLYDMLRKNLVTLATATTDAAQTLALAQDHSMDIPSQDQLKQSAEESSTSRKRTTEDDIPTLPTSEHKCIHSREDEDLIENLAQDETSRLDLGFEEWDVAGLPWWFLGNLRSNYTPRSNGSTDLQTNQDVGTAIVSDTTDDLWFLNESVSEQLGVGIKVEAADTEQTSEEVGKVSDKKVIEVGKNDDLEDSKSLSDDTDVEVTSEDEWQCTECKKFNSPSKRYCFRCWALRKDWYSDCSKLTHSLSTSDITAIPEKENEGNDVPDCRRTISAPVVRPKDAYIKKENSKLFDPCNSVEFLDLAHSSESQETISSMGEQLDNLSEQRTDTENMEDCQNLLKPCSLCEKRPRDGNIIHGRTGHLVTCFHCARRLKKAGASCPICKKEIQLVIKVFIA
Target sequence (Q00987 whole entry, looked up): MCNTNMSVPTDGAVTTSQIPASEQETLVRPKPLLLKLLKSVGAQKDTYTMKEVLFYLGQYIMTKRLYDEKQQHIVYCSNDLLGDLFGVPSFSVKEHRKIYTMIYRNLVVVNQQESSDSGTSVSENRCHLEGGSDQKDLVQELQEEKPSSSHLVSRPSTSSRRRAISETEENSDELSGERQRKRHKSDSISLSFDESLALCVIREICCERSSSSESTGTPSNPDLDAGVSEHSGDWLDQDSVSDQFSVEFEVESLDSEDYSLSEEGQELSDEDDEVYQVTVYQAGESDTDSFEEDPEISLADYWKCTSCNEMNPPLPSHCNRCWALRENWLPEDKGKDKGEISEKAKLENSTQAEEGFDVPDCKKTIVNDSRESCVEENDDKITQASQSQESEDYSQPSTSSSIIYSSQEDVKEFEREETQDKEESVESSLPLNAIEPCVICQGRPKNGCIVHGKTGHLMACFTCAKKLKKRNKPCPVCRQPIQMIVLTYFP
MPTP inh – mitochondrial permeability transition pore inhibitors, primary screen, biochemical, isolated mouse mitochondria, absorbance. Ca2+ swelling absorbance, 30 min. inhibition, % at 10 µM. actives 1.4% (n = 360,000). AID 602449, 2012;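 active = inhibition of 50% or more, scaled per plate between neutral and stimulator controls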;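 also: 0% = DMSO wells given calcium and 100% = 1 mM EGTA wells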
Beta apoptosis – inhibitors of cytokine-induced beta cell apoptosis, primary screen, luminescence; actives 0.8% (n = 300,000); protection from apoptosis, % (no concentration beside the values); INS-1E cytokine-induced death, ATP luminescence, 48 h; percent of positive-control rescue, neutral wells zero; AID 435005, 2010;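 active = Every replicate reaches about 75%, or at least half do and their mean reaches it too, limit read from the data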;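 also: 0% = cytokine-treated negative control wells and 100% = positive control rescue; higher means more ATP so stronger rescue from cytokine killing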
CSC inhib – cancer stem cell viability inhibitors, primary screen, luminescence; cancer stem cell-like cells viability; inhibition, % at 7.5 µM; actives 1.1% (n = 300,000); in the data active = inhibition above about 75%; tested in HMLE shEcad cells
Mdm2-MdmX conf – Mdm2-MdmX complex disruptors, retested hits, confirmation, luminescence, single concentration; shares compounds with Mdm2-MdmX inh; Mdm2-MdmX binding, luminescent assay; inhibition, % at 8 µM; actives 55% (n = 10,000); in the data active = inhibition above about 40%
Full FLuc ctr – full-length luciferase signal inhibition, confirmation, counter-screen for Mdm2/MdmX interaction inhibitor project, cell-based, single concentration, SaOS-2 | shares compounds with Mdm2-MdmX inh | SaOS-2 full-length luciferase counterscreen, luminescence | inhibition, % at 8 µM | actives 77% (n = 6,200) | AID 504607, 2011;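 active = mean inhibition at 8 µM reaching about 37%, which flags the compound as non-specific, limit read from the data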;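 also: p53-null SaOS-2 cells with luciferase driven by a doxycycline-inducible promoter; compound on cells about two nights before reading with doxycycline added after day one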
MPTP counter – fluorescence retest of MPTP screen hits in isolated mitochondria, single concentration | membrane potential, Rhodamine 123 fluorescence | inhibition, % at 10 µM | actives 78% (n = 5,000) | shares compounds with MPTP inh | AID 624504, 2012; in the data active = inhibition above about 22%;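 also: 0% = DMSO vehicle and 100% = positive control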
MPTP abs DR – mitochondrial permeability transition pore inhibitors, dose response, biochemical, absorbance, uHTS hits. shares compounds with MPTP inh. isolated mitochondria swelling. IC50, µM. actives 58% (n = 780); in the data active = IC50 below about 20 µM
MPTP counter DR – fluorescent counter-screen in isolated mitochondria, dose response, counter-screen for MPTP inhibitor project, biochemical, fluorescence, uHTS hits | shares compounds with MPTP inh | isolated mitochondria counterscreen, fluorescence read-out | IC50, µM | actives 49% (n = 780) | AID 651564, 2012; in the data active = IC50 below about 80 µM
Numbers without * were called inactive; x = not tested or not shown. Sampled rows, rich in hits. Any-hit rate of the full collection: about 6.9%.

SMILES | SKKanGAS inh | NR3A LBD binder | Mdm2-MdmX inh | MPTP inh | Beta apoptosis | CSC inhib | Mdm2-MdmX conf | Full FLuc ctr | MPTP counter | others
CC(C)N1CCC2(CC1)N=C(c1ccc3c(c1)OCO3)CC(c1cc(Cl)ccc1O)N2 (centres undefined) | -12.6 | -2.5 | 69.6* | 69.1* | 8.6 | 7.0 | 27.0 | x | -5.8
O=C(COc1ccc(Cl)cc1)OCC(=O)c1ccc[nH]1 | x | -1.2 | 13.8 | -0.5 | 10.2 | 7.3 | x | x | x
Cc1noc(-c2ccc(C(F)(F)F)cc2)c1NC(=O)Nc1ccc(Cl)cc1 | 33.4 | 30.1* | 94.7* | 75.3* | 104.9* | 52.1 | 75.7* | 24.2 | 71.6*
Cc1ccc(C)c(C(=O)CCC(=O)NCc2ccc(Cl)cc2)c1 | -0.1 | -2.5 | 22.1 | 0.8 | 0.1 | 7.2 | x | x | x
Cc1c(C(=O)N/N=C/c2ccc(Cl)cc2)[nH]c2ccc(Cl)cc12 | 55.8* | 25.8* | 63.4* | 96.0* | 35.2 | 57.1 | 62.1* | 91.0* | 66.8*
COc1cc2c(cc1NC(=S)Nc1cccc3ccccc13)oc1ccccc12 | 11.6 | 4.6 | -13.6 | 0.0 | -4.4 | -1.6 | x | x | x
CC(=O)Nc1ccc(C(=O)Nc2ccc(S(=O)(=O)N3CCCC3)cc2)cc1 | -7.1 | 8.0 | 8.1 | -0.8 | -3.4 | -5.0 | x | x | x
Cc1cc(N2CCN(C)CC2)ccc1NC(=O)c1cccc(S(=O)(=O)N2CCc3ccccc3C2)c1 | 6.5 | -4.9 | 96.1* | 92.2* | 5.2 | 54.0 | 36.1 | 73.0* | -0.6
CCOc1ccc(CCN2C(=S)N([C@@H](CC(C)C)CN3CCCC3CN3C(=S)NC[C@@H]3CC(C)C)C[C@@H]2Cc2ccccc2)cc1 (some centres undefined) | x | 1.2 | x | 1.3 | x | x | x | x | x
Cc1cc(C)nc(Nc2nc3ccccc3[nH]2)n1 | 0.4 | -1.3 | -29.0 | 1.2 | 0.9 | -13.2 | x | x | x
CCC1CCCCN1CCCNC(=O)Cn1ncc2c([nH]c3ccc(C)cc32)c1=O (centres undefined) | -4.2 | -4.1 | 26.6 | -1.1 | -5.3 | -8.9 | x | x | x
COc1ccc(NC(=O)Nc2ccc3c(c2)N(C)C(=O)CS3)cc1Cl | 18.1 | 27.1* | 59.4* | 92.7* | x | 16.7 | 42.5* | 52.9* | 67.5*
CC1(C)Oc2ccc3ccc(=O)oc3c2/C(=C/Nc2cccc(O)c2)C1=O | 16.0 | -0.2 | 30.3 | -0.4 | -4.5 | x | x | x | x
O=C(NC(=S)Nc1cc(-c2nc3ccccc3[nH]2)ccc1Cl)c1ccc2c(c1)OCO2 | 15.5 | 18.2* | 100.5* | 57.3* | 88.8* | 94.1* | 70.8* | 70.3* | 38.6*
O=C(Nc1ccc2snnc2c1)Nc1cccc2ccccc12 | 26.0 | 38.4* | 67.0* | 106.1* | 40.8 | 28.7 | 20.2 | x | 69.2*
Oc1c(N=Nc2ccccn2)ccc2ccccc12 | 69.1* | 1.4 | 91.0* | 53.7* | 95.9* | 99.2* | 46.0* | 46.4* | -52.2
